Test results published in the supplement of paper PMC10849652.
About 7,900 targets were measured; listed, in parts, are those with a hit and a random draw of the rest. About 0.6% of all pairs of compound and target were hits.

Compound: CS(=O)(=O)N1CCN(Cc2cc3nc(-c4cccc5[nH]ncc45)nc(N4CCOCC4)c3s2)CC1 [pictilisib]
Assay: log2 fold change, soluble protein after heating vs DMSO (PISA); higher = thermal stabilisation; K562 cells, 10 uM, 30 min; active = over 0.2 and 3.5 SD of the protein, either way, in both replicates (recomputed)
Summary of the method: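 Values are thermal stability changes relative to control samples and are taken from duplicates. They are stated as log2 fold changes. Before quantification by TMTpro 16plex LC-MS/MS with equalised channel sums, K562 cells at 2×10^6 cells/mL were treated with 10 μM compound for 30 min, heated in aliquots for 3 min across 48°C-58°C, pooled, extracted in PBS with 0.5% NP-40 at 4°C, and centrifuged at 21,000xg for 90 min to give the soluble supernatant.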

Sequence of UniProt Q6P3S6 (Q6P3S6 whole entry, looked up): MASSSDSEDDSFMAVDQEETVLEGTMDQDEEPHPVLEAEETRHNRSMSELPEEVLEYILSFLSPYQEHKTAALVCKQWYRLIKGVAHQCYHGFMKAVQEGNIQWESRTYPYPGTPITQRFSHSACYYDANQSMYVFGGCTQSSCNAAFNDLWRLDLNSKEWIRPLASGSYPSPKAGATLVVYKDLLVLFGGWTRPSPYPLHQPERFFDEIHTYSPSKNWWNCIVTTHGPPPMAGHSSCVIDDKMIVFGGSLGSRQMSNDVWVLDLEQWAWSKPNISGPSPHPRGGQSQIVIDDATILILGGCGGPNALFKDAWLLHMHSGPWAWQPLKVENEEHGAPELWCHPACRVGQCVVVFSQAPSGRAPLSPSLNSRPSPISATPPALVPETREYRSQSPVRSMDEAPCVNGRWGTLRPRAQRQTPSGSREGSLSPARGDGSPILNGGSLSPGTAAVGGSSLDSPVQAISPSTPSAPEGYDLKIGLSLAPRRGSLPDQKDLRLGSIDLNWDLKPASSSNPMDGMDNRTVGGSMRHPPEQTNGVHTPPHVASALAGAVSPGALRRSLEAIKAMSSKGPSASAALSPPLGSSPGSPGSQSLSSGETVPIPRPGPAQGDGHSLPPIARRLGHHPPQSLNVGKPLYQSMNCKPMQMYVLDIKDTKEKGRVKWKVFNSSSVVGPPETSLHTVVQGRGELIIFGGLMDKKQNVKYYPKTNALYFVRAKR
Sequence of UniProt Q9P2D3 (Q9P2D3 whole entry, looked up): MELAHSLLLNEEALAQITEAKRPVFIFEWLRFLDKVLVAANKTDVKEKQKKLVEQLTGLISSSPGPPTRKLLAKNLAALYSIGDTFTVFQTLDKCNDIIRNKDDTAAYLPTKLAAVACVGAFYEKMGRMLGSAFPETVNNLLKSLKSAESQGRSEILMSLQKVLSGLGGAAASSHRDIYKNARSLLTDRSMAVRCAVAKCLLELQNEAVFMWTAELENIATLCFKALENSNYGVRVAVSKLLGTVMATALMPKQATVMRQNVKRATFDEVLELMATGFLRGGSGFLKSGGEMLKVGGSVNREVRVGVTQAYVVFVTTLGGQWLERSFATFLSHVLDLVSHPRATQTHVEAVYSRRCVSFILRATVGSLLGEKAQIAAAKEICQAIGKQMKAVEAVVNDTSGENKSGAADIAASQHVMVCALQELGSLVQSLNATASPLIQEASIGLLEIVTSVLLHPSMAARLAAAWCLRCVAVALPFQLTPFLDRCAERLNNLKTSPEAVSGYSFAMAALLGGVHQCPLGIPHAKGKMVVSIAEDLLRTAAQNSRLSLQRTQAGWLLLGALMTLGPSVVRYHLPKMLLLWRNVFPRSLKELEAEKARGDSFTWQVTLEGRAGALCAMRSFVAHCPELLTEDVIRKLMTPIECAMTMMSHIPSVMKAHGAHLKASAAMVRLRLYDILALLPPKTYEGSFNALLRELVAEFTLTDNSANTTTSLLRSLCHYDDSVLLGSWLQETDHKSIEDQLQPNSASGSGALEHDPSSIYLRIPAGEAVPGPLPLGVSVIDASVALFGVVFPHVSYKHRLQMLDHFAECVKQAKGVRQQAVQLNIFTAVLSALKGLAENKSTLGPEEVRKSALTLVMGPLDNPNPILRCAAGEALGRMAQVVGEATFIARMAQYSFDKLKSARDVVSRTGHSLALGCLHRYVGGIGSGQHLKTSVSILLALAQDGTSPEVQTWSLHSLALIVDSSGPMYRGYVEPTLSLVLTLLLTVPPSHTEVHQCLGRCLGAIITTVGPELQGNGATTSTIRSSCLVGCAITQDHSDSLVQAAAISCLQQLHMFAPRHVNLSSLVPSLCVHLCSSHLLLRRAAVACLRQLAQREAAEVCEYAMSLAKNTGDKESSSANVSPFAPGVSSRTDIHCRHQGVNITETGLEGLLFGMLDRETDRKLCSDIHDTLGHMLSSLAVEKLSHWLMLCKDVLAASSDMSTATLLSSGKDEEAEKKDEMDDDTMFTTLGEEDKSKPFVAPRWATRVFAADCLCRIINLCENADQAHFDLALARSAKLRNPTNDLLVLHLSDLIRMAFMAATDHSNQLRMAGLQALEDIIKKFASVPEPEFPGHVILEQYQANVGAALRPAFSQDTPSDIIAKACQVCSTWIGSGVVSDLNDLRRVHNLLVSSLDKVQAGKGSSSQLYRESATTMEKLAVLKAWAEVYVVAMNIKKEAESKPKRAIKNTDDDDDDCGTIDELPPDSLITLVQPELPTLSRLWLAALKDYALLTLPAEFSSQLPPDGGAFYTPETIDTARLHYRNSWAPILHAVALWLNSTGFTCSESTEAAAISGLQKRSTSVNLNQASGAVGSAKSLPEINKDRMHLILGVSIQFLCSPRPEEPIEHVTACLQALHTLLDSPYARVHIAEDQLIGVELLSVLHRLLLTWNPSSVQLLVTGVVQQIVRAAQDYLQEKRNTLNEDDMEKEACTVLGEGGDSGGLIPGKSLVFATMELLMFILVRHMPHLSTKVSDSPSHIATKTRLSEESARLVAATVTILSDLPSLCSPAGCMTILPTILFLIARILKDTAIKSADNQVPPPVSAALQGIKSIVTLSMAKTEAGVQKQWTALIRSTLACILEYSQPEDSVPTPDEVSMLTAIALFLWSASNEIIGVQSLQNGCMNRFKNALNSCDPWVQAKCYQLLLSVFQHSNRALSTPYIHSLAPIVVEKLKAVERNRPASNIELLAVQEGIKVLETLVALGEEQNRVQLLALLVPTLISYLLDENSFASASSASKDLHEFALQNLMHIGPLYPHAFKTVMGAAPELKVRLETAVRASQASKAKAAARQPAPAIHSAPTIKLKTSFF
Sequence of UniProt P49448 (P49448 whole entry, looked up): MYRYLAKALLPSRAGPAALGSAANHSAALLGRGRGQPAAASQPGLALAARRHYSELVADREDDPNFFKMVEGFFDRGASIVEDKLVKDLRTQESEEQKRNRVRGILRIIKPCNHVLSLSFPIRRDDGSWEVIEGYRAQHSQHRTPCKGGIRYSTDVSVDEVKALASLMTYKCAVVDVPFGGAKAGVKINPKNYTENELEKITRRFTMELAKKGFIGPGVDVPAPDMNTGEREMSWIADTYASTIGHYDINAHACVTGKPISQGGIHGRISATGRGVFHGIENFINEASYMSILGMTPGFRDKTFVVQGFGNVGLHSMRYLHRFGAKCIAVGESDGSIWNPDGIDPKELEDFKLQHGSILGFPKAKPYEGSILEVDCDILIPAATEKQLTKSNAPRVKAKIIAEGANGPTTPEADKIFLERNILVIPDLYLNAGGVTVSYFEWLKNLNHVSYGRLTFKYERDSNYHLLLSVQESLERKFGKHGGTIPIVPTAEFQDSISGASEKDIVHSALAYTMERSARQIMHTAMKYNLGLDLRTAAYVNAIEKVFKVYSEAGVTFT
Sequence of UniProt P23434 (P23434 whole entry, looked up): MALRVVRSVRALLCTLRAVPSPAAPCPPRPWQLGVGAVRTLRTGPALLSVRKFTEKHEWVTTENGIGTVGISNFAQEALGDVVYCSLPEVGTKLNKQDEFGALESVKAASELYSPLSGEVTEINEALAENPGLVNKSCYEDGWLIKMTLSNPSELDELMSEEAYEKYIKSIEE
Sequence of UniProt P00390 (P00390 whole entry, looked up): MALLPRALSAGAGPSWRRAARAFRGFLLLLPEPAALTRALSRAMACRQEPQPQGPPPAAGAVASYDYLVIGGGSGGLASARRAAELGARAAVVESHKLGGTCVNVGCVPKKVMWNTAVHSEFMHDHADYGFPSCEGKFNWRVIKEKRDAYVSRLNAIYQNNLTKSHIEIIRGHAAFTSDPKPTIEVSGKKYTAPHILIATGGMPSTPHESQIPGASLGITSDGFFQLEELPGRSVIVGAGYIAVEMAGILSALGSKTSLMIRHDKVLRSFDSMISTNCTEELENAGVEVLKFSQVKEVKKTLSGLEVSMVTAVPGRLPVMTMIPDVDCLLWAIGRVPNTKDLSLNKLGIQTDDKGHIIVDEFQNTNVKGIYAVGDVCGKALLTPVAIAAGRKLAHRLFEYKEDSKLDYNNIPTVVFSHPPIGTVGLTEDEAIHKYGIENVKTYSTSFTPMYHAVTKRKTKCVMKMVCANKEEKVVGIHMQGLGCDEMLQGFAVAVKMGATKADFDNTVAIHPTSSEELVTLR
Sequence of UniProt P15586 (P15586 whole entry, looked up): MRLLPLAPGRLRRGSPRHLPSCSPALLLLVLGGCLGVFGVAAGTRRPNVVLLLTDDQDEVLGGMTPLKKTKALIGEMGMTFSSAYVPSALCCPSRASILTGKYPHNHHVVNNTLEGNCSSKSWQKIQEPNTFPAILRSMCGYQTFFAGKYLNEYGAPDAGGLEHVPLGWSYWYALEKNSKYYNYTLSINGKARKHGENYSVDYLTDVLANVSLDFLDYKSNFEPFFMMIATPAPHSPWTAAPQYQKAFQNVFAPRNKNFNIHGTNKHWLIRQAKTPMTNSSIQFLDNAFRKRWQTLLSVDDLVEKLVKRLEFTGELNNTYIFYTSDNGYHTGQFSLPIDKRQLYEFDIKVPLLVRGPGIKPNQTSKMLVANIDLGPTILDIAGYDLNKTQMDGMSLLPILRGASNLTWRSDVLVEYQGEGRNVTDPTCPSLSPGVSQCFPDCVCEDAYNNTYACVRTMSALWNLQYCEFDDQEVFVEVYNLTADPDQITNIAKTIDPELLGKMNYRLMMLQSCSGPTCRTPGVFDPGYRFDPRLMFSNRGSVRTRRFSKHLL
Sequence of UniProt Q8NB37 (Q8NB37 whole entry, looked up): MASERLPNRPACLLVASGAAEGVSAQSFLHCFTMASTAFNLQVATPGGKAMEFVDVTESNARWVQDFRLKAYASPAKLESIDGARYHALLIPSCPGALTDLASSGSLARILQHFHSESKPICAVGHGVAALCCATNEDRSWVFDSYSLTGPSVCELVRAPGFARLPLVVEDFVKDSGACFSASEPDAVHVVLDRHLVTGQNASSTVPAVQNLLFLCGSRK
Sequence of UniProt Q92522 (Q92522 whole entry, looked up): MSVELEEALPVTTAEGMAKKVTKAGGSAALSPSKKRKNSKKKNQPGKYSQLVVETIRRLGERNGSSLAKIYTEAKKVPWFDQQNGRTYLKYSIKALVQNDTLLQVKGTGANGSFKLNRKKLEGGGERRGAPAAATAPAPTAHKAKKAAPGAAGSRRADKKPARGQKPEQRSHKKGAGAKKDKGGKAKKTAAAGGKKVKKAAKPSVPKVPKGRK

Row | Target | log2 fold change
1 | IGF2BP2 (UniProt Q9Y6M1) | -0.043 (inactive)
2 | HADHA (UniProt P40939) | 0.425 (inactive)
3 | GCSH (UniProt P23434) | -0.078 (inactive)
4 | HEATR5B (UniProt Q9P2D3) | -0.065 (inactive)
5 | GBF1 (UniProt Q92538) | -0.036 (inactive)
6 | GOLPH3 (UniProt Q9H4A6) | -0.051 (inactive)
7 | GYS1 (UniProt P13807) | 0.219 (inactive)
8 | GNS (UniProt P15586) | 0.014 (inactive)
9 | FIS1 (UniProt Q9Y3D6) | 0.071 (inactive)
10 | HMGB3 (UniProt O15347) | -0.044 (inactive)
11 | HHEX (UniProt Q03014) | -0.012 (inactive)
12 | GSR (UniProt P00390) | 0.036 (inactive)
13 | GLUD2 (UniProt P49448) | 0.216 (inactive)
14 | FBL (UniProt P22087) | -0.093 (inactive)
15 | HTATIP2 isoform 3 (UniProt Q9BUP3) | 0.137 (inactive)
16 | GNG5 (UniProt P63218) | -0.087 (inactive)
17 | HDAC6 (UniProt Q9UBN7) | 0.062 (inactive)
18 | HNRNPUL1 (UniProt Q9BUJ2) | 0.014 (inactive)
19 | FHOD1 (UniProt Q9Y613) | 0.01 (inactive)
20 | H1FX (UniProt Q92522) | -0.134 (inactive)
21 | FOXK1 (UniProt P85037) | 0.584 (inactive)
22 | HDHD2 (UniProt Q9H0R4) | -0.011 (inactive)
23 | FBXO42 (UniProt Q6P3S6) | -0.088 (inactive)
24 | GNPAT (UniProt O15228) | 0.148 (inactive)
25 | HNRNPK isoform 2 (UniProt P61978) | 0.004 (inactive)
26 | GATD1 (UniProt Q8NB37) | 0.08 (inactive)
27 | GCC2 (UniProt Q8IWJ2) | 0.014 (inactive)
